This assay deals with Vero E6 infected with SARS-CoV-2. The experiment in a line: inhibition of SARS-CoV-2 cytopathic effect; higher = more antiviral protection, active = above 15. Conditions: 48 h. (In general: Cytopathic effects are the visible damage that an infection or toxin causes in cultured cells.)

A number with no mark means an inactive call.

As to `COc1ccc(CCc2nc3cc(-c4c(C)noc4C)ccc3n2C[C@H](C)N2CCOCC2)cc1Cl`, the “inhibition of SARS-CoV-2 cytopathic effect” value (“inhibition” below) is, setting by setting: (1 nM) 0.67%; (8.33 nM) 1.61%; (100 nM) 0.26%; (833.33 nM) -1.13%; (10000 nM) 5.31%.

For the compound `Nc1ncnc2c1c(-c1cccc(OCc3ccccc3)c1)cn2C1CC(CN2CCCC2)C1` (stereo in doubt), the “inhibition” value is -0.48% (1 nM); 0.04% (8.33 nM); 1.98% (100 nM); 0.14% (833.33 nM); 27.9% (active) (10000 nM).

`Cc1cc(=O)n(-c2ccccc2)[nH]1` [N-demethylantipyrine]: the “inhibition” value (1 nM) was 6.19%; the “inhibition” value (8.33 nM) was -3.23%; the “inhibition” value (100 nM) was -4.99%; the “inhibition” value (833.33 nM) is -2.77%; the “inhibition” value (10000 nM) is -2.87%.

As to `C[C@H](NC(=O)Cc1cc(F)cc(F)c1)C(=O)N[C@@H]1C(=O)N(C)c2ccccc2-c2ccccc21`, the “inhibition” value (1 nM) is -2.68%; the “inhibition” value (8.33 nM) is -3.21%; the “inhibition” value (100 nM) was -6.27%; the “inhibition” value (833.33 nM) is -7.86%; the “inhibition” value (10000 nM) is -8.97%.

Take `CC(=O)N(C)c1cccc(-c2ccnc3c(C(=O)c4cccs4)cnn23)c1` [indiplon]: the “inhibition” value is 2.87% (1 nM); 0.82% (8.33 nM); 4.78% (100 nM); 4.31% (833.33 nM); 0.34% (10000 nM).

On to `Nc1nc(=O)n([C@H]2C[C@H](O)[C@@H](CO)O2)cc1Cl` [cytochlor], for which the “inhibition” value (1 nM) was 0.97%; the “inhibition” value (8.33 nM) is 0.46%; the “inhibition” value (100 nM) was 0.45%; the “inhibition” value (833.33 nM) is 1.92%; the “inhibition” value (10000 nM) is -1.33%.

As for `CC[C@@H](c1ccc(F)c(F)c1)n1c(C(=O)OC)c(-c2ccno2)[nH]c1=S`, the “inhibition” value is 1.31% (1 nM); 2.77% (8.33 nM); 1.18% (100 nM); 1.19% (833.33 nM); -0.12% (10000 nM).

The values above are taken from the supplement of paper PMC13380429.
